This is a sample that favours compounds with a hit; in the whole collection about 2.6% have one here.
PABP1 MLLE inh: inhibitors of PABP1 MLLE–PAM2 peptide binding, primary screen, biochemical, fluorescence polarization, FITC-PAM2, GST-MLLE. inhibition, % at 20 µM. 360,000 tested, 0.36% active; in the data active means inhibition above about 35%, passing the limit was not always enough;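 further: plate controls were DMSO wells with GST-MLLE for no effect and wells lacking GST-MLLE protein for full effect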
APOBEC3A inh: APOBEC3A ssDNA deaminase inhibitors, primary screen, selectivity assay for APOBEC3G inhibitor project, biochemical, FAM/TAMRA oligo cleavage fluorescence; DNA dC->dU-editing enzyme APOBEC-3A (Homo sapiens), P31941; recombinant A3A, FAM/TAMRA ssDNA deamination fluorescence; inhibition, % at 20 µM; 330,000 tested, 0.41% active;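 active means at least 40% inhibition at 20 µM here, with at most 30% in a related deaminase screen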;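 further: plate controls were A3A with DMSO for no effect and wells lacking A3A enzyme for full effect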
Target sequence (P31941 whole entry, looked up): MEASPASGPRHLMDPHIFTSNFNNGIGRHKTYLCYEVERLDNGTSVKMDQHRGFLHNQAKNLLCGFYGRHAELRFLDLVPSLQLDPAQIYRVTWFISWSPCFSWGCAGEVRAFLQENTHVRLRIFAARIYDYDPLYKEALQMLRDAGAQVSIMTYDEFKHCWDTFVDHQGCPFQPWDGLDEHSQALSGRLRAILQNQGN
PABP polyA inh: PABP poly(A) RNA binding inhibitors, primary screen, biochemical, fluorescence polarization, uHTS; calls only at 35 µM; 290,000 tested, 1% active; Polyadenylate-binding protein 1 (Homo sapiens), P11940;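 further: calls also rest on retests at 20 µM and on dose response follow-up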
PHOSPHO1 block: PubChem AID 1565. inhibition, % at 13.3 µM. 290,000 tested, 1.1% active. recombinant PHOSPHO1, absorbance phosphatase assay; in the data active means inhibition above about 60%
APOBEC3G inh: APOBEC3G DNA deaminase inhibitors, primary screen, biochemical, fluorescence, single-stranded DNA substrate, uHTS; inhibition, % at 20 µM; recombinant A3G, ssDNA deamination FAM/TAMRA fluorescence; 330,000 tested, 0.28% active;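 active means inhibition of at least 40% at 20 µM, with no more than 30% in the related APOBEC3A deaminase screen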;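 further: plate controls were DMSO wells with A3G for no effect and wells lacking A3G enzyme for full effect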
Target sequence (Q9HC16 whole entry, looked up): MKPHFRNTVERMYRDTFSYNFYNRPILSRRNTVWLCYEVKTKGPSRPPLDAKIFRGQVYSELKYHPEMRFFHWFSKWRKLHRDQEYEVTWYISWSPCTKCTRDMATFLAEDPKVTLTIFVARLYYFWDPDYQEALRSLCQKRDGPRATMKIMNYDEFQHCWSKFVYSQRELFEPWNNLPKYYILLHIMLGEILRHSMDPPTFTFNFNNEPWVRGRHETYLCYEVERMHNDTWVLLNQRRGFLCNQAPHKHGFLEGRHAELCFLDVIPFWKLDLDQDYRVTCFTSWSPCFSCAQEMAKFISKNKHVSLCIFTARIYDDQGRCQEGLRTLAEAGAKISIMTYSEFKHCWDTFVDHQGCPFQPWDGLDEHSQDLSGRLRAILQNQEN
eIF4H inh: human eIF4H binding inhibitors, primary screen, translation initiation inhibitor project, biochemical, uHTS, fluorescence polarization; Eukaryotic translation initiation factor 4H (Homo sapiens), Q15056; eIF4H fluorescence polarization binding assay; AID 2012, 2009; inhibition, % at 35 µM; 290,000 tested, 0.94% active;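 further: calls also rest on retests at 20 µM and on dose response follow-up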
The depositor's hits bear a star; i = inactive; ? = inconclusive; . = not tested or not shown; + = active, no number. Unless noted, how the calls were made is not given here.

SMILES	PABP1 MLLE inh	APOBEC3A inh	PABP polyA inh	PHOSPHO1 block	APOBEC3G inh	eIF4H inh
COc1cccc(-c2nnc(SCC(=O)NCc3ccc4c(c3)OCO4)n2Cc2ccco2)c1	-89.9	-3.1	i	76.1*	-3.6	-4.8
COc1ccc(-c2ccc(/C=C3\C(=O)N(c4ccccc4)N=C3c3ccccc3)o2)c([N+](=O)[O-])c1	17.8	-2.6	i	-13.6	-5.3	3.6
O=c1c2ccccc2ncn1CCCSc1ccc(Cl)cc1	-11.0	-0.5	i	-5.2	0.4	-3.2
NC(=S)N=Nc1c(O)n(CCCl)c2ccc(Br)cc12	31.8	-1.7	i	24.4	-3.5	10.1
Cc1cc(C(=O)CSc2nnc(-c3ccccc3F)o2)c(C)n1Cc1cccs1	-36.9	-0.3	?	89.7*	-4.7	?
CCC(C)n1c(=N)c(C#N)cc2c(=O)n3cc(C)ccc3nc21 (stereo unspecified)	-4.7	-2.4	+	-7.9	-9.9	57.7*
CCCS(=O)(=O)NC(=O)C1(C)CCN(C(=O)COc2ccccc2)C1 (stereo unspecified)	0.4	.	.	.	.	.
O=c1/c(=C\c2cccnc2)sc2nc3ccccc3n12	-27.1	.	i	-29.1	.	-18.1
CNc1ccc(/C=C\CCCO)cn1	-4.0	.	.	.	.	.
CCCCC(=O)Nc1ccc(NC(=S)NC(=O)CC(C)C)cc1OC	15.5	-3.5	+	-14.5	-3.5	+
Cc1noc(C)c1NC(=O)N(C)C[C@H]1Oc2ccc(NS(=O)(=O)c3cccs3)cc2C(=O)N([C@H](C)CO)C[C@@H]1C	0.4	-1.2	.	.	-7.1	.
CCCCSc1nnc2c(n1)OC(C(=O)c1ccccc1)Nc1ccccc1-2 (stereo unspecified)	.	.	i	90.2*	.	6.3
C/C(=N/NC(N)=S)c1ccc(Br)s1	12.9	-5.2	i	-0.5	-8.3	-10.6
COc1ccc(C(=O)NCCCNC(=O)c2ccc(C)nc2)cc1	-0.5	-3.3	i	23.7	-5.3	-2.7
COc1ccc(NC(=S)NNC(=O)Cn2nc([N+](=O)[O-])cc2C)cc1	3.1	0.4	i	79.2*	-0.7	2.1
CCOC(=O)C1=C(C)N(c2ccc(OC)cc2)C(=O)/C1=C\c1cccs1	18.9	-1.4	i	2.1	-11.4	-2.3
CCCOc1ccc(N)cc1N	11.3	6.6	+	64.7*	35.5	78.7*
COc1ccc(C(=S)N2CCN(c3ccccc3C)CC2)cc1	42.1*	-3.1	i	33.4	3.9	-5.7
Cc1cccc(C)c1NC(=O)COC(=O)c1ccccc1[N+](=O)[O-]	13.2	-1.6	i	62.9*	-6.6	0.3
COc1cccc(C2C(C#N)=C(N)Oc3cc(C)n(Cc4ccco4)c(=O)c32)c1 (stereo unspecified)	-49.0	-0.4	+	3.7	-2.2	51.2*
CCn1c(-c2csc3c2CCCC3)n[nH]c1=S	-32.9	-4.4	i	-5.1	33.6	7.9
O=C(CN1CCN(Cc2ccccc2)CC1)c1c[nH]c2ccccc12	-80.0	20.2	i	80.4*	12.7	-8.5
CSc1cccc(NC(=O)/C=C/c2ccco2)c1	-3.1	3.3	+	-13.4	-4.0	56.8*
NC(=O)CSc1ncc(-c2ccccc2)[nH]1	19.4	1.9	i	73.8*	2.2	-2.0
O=C(/C=C/c1ccco1)Nc1nc(-c2ccccc2)cs1	-5.7	6.6	i	-10.5	0.8	52.7
SMILES	PABP1 MLLE inh	APOBEC3A inh	PABP polyA inh	PHOSPHO1 block	APOBEC3G inh	eIF4H inh
Cc1cccc2c(-c3ccccc3)cc(=O)[nH]c12	3.8	-1.2	i	-35.3	-3.3	-5.4
CCOC(=O)c1ccc(N=C2SC(C(=O)NC)CC(=O)N2Cc2ccc(F)cc2)cc1 (stereo unspecified)	14.2	-2.9	i	-6.8	1.1	-4.0
Cc1ccc(-n2c(C)cc(/C([O-])=C(/C(=S)Nc3ccc(F)c(Cl)c3)[n+]3ccccc3)c2C)cc1	-37.8	0.9	i	83.7*	-8.5	21.2
O=c1cc[nH]c2c1ccc1c(=O)cc[nH]c12	3.6	-1.5	i	14.1	-5.8	85.9*
CN(Cc1cnn(C)c1)C(=O)C1CCC(=O)N(Cc2cccc(F)c2)C1 (stereo unspecified)	-13.2	4.4	i	52.6	0.7	-8.9
COc1ccc(/C=N/NC(=O)Cn2c(Cc3ccc(OC)c(OC)c3)nc3ccccc32)cc1	3.5	-0.3	+	-21.2	-4.6	+
COc1ccccc1-n1c(CNC(=O)c2cccc([N+](=O)[O-])c2C)n[nH]c1=S	-8.1	-1.2	i	-2.7	22.6	-2.7
NC(=S)n1[nH]c(-c2ccc([N+](=O)[O-])cc2)c(N=Nc2ccc(Cl)cc2)c1=O	37.7	.	+	43.7	.	?
CCOC(=O)NC(=O)/C(C#N)=C/c1ccc(N(C)C)cc1	-139.2	-2.9	+	25.4	-4.3	76.7
CN1CCN(C(=S)NC(=O)c2ccc(S(=O)(=O)N3CCOCC3)cc2)CC1	40.2*	0.4	i	-90.4	7.0	-6.5
CC(C)N1CCN(CC#Cc2ccccc2)CC1CCO (stereo unspecified)	-3.4	-2.7	i	-3.4	-6.7	-0.1
COC(=O)C1=C(O)/C(=C\c2cc(C)n(-c3ccc(F)cc3)c2C)N=C1C	9.8	3.4	+	-26.9	4.5	59.1
N#CCSc1nnc(CNc2ccc(F)cc2)o1	48.1*	-4.7	+	8.0	-4.6	111.0*
Cc1cccc(-n2nc(C)c3c(C(=O)O)cc(-c4cccs4)nc32)c1	2.2	5.0	i	-30.3	10.3	6.3
O=C(Cn1cc([N+](=O)[O-])cn1)N1CCc2ccccc21	9.8	-5.7	i	29.8	-1.8	-7.7
CC(Sc1ccc2c(c1)OCCO2)C(=O)Nc1ccc2c(c1)OCO2 (stereo unspecified)	22.1	2.1	i	-0.8	3.8	6.7
CC(C)(O)CCCC(C)(O)c1ccc(C(=O)O)cc1O (stereo unspecified)	14.3	12.8	i	26.6	7.5	84.5*
CC(=O)c1sc2nsc(SCCN3CCCCC3)c2c1N	27.6	-3.2	i	69.9*	19.9	10.9
CC(C)(C)c1cn(-c2ccc(Cl)cc2)c(=S)[nH]1	-34.9	0.6	i	73.8*	1.2	1.3
Cn1c(N)c(C#N)c2c(c1=S)CSC(C)(C)C2	34.6	-2.2	?	91.4*	-4.0	?
